Measured values: PubChem BioAssay AID504332 (National Center for Advancing Translational Sciences (NCATS), 2011)
Where “and” joins values, the source holds several entries; their conditions need not be identical. Identical values can stand only once. Among all 350,000 compounds or so, about 31,000 (8.9%) were called active. Roughly 15% stayed inconclusive and do not appear here. Calls follow the shape of the dose curve; as a rule, active = well fitted inhibition curve with a large enough effect; inconclusive = small, poorly fitted or top-dose-only effect; inactive = no such curve, though single readings can be large or run the other way. The full list was thinned out, with actives kept by preference. Some structures have more than one record in an assay (separate samples or runs), and their calls can disagree.

Biological target: Histone-lysine N-methyltransferase EHMT2 (Homo sapiens) (UniProt Q96KQ7)
Sequence (Q96KQ7 913-1193 limits assumed): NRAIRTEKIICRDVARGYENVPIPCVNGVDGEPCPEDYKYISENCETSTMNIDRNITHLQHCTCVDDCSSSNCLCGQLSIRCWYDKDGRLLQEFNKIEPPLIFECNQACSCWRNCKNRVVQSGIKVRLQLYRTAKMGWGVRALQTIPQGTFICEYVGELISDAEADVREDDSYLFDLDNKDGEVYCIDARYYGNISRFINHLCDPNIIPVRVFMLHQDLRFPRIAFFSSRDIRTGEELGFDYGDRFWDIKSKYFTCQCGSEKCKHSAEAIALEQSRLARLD
Assay: qHTS Assay for Inhibitors of Histone Lysine Methyltransferase G9a; also: nearly all actives have a fitted effect of over 75% in size
Conditions: G9a H3K9 monomethylation, AlphaScreen, 2 h; series mostly up to 59 µM; activity, negative = inhibition: at the top concentration
Procedure, shortened: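 Compounds were preincubated with 20 nM G9a for 15 min, after which biotinylated H3K9 peptide (500 nM) and SAM (20 uM) started a 2 h room-temperature reaction. Monomethylated product was quantified by antibody-based AlphaScreen chemiluminescence.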
% is scaled to controls: 0 for no effect and ±100 for the full control effect; potency is read from the fitted curve at half-maximal effect.

activity, negative = inhibition, inactive:
CCOCCCNC(=O)c1cn(CC)c2ccc(S(=O)(=O)N3CCc4ccccc4C3)cc2c1=O -4.51%
CC(=O)NC1(c2cccc(F)c2)CCN(CC(=O)NC(C)C)CC1 -5.2% [at 12.7 µM]
CCOc1cc(C)c(S(=O)(=O)NCc2ccccn2)cc1C 15.8% [at 102 µM]
Cc1n[nH]c(=O)c2c(NC(=O)CSc3cc(Cl)ccc3Cl)oc(C)c12 18.3% [at 2.33 µM]
O=C(Cn1ncn2nc(-c3cccs3)cc2c1=O)NCc1cccc(Br)c1 -32.8%
Cn1nnc2c(N3CCN(c4ccccc4)CC3)ncnc21 1.37%
CCN(CC)S(=O)(=O)c1ccc(-c2cn3ccc(C)cc3n2)cc1 4.83% [at 0.501 µM]
O=C(Nc1ccccc1Br)c1cc(CN2CCCC2)on1 -5.99%
COc1cc2c(cc1OC)C(c1ccncc1)CC(=O)N2 (centres undefined) -34% [at 2.33 µM]
O=C(Nc1ccc2nc(SCC(=O)N3CCc4ccccc43)sc2c1)c1ccccc1F 33.7%
CC1CC1C(=O)OCC(=O)Nc1cccc(F)c1 (centres undefined) 17.7% [at 2.33 µM]
O=C(NCCc1ccccc1)C(=O)NCC(c1ccco1)S(=O)(=O)c1ccccc1 (centres undefined) -6.5%
O=C(CCN1C(=O)C2CCCCC2C1=O)Nc1ccc(OC(F)F)cc1 (centres undefined) -6.31% [at 102 µM]
COc1cc(C(=O)NCC(c2ccc(Cl)cc2)N2CCOCC2)cc(OC)c1OC (centres undefined) 10.8%
Cc1cc(C(=O)Nc2nnc(C3CC3)s2)c(C)s1 11.4% [at 12.7 µM]
Cc1ccc(-n2cnc3cc(C(=O)NCCC4=CCCCC4)ccc32)cc1Cl -3.44%
CCOC(=O)c1ccc(NC(=O)CSc2nc3c([nH]c4ccccc43)c(=O)n2C)cc1 4.03%
COc1cccc2cc(-c3nc(Cl)c4c5c(sc4n3)CC(C)CC5)c(=O)oc12 (centres undefined) -7.79%
O=C(O)c1c(CNCc2cccc(F)c2)c2ccccc2n1Cc1ccccc1 -2.2%
O=C(NCC(c1cccs1)N1CCOCC1)c1cc(Cl)ccc1[N+](=O)[O-] (centres undefined) 3.96% [at 0.501 µM]
CCn1nc(C(=O)Nc2ccc(N3CCOCC3)cc2)c2ccccc2c1=O 17.9% [at 12.7 µM]
CCc1ccc(-n2nc(C)c3c(C)cc(=O)n(CC(=O)Nc4ccc(F)cc4C)c32)cc1 13.4%
O=S(=O)(NC1CC1)c1ccc(Cl)cc1 12.4% [at 102 µM]
CCOc1cccc(NC(=O)c2ccc(F)c(S(=O)(=O)N(CC)c3cccc(C)c3)c2)c1 16.5%
CCCCOc1ccc(Cn2c(=O)oc3ccc(C)cc32)cc1OC 72.1%
Cn1nc(-c2ccccc2)c(-c2ccccc2)c(C(=O)Nc2ccc(S(N)(=O)=O)cc2)c1=O -38.6%
C/C(=C/c1ccccc1)C(=O)N1CCN(c2ccccc2)CC1 -3.56% [at 102 µM]
CCOC(=O)c1c(NC(=O)c2ccc(S(=O)(=O)N(C)CC3CCCO3)cc2)sc2c1CC(C)(C)NC2(C)C (centres undefined) 69.6% [at 102 µM]
Cc1cccc(N2CCN(C(=O)c3ccc4c(c3)CCN4S(=O)(=O)c3ccccc3)CC2)c1C -28.9%
C/C(=N\Nc1ncc(Cl)cc1Cl)c1ccc(S(=O)(=O)NCc2ccco2)cc1 -15.6%
CCN(CC)CCCC(C)Nc1ccnc2cc(Cl)ccc12 (centres undefined) -36.5% [at 2.33 µM] and 28.9% [at 12.7 µM]
COc1cc(CN(CC2CCCO2)C(=O)c2ccccc2F)cc(OC)c1OC (centres undefined) -3.03%
O=C(Nc1ccccn1)C1CCN(S(=O)(=O)c2ccccc2)CC1 -10.1% [at 12.7 µM]
C=CCOc1ccccc1/C=N/NC(=O)Cc1ccccc1 -1.48% [at 0.501 µM]
CCOc1ccc(C(=O)CCC(=O)NC2=NCCS2)cc1 2.24% [at 0.501 µM]
COc1ccc(C(=O)Nc2ccccc2C(=O)NCc2ccco2)cc1 20.2% [at 102 µM]
COc1ccc(-c2nc(SCC(=O)N3CCCC3)n[nH]2)cc1 21.1% [at 102 µM]
OC(c1ccc(Cl)cc1)C(CN1CCOCC1)c1ccccc1 (centres undefined) -30.5% [at 2.33 µM]
O=C(/C=C/Nc1ccccc1OC(F)(F)F)C(F)(F)F 3.53% [at 102 µM]
CCCOc1ccc(N/C=C/C(=O)C(C)(C)C)cc1 3.27% [at 102 µM]
COc1ccc(-c2cn3c(n2)sc2cc(C(=O)Nc4ccc(F)cc4)ccc23)cc1 2.76%
CCn1cc2nc(SCc3cccc(F)c3)n(CCc3ccccc3)c(=O)c2n1 2.62%
CCOC(=O)C1(Cc2ccccc2C)CCCN(C(=O)CN2C(=O)CSC2=O)C1 (centres undefined) 6.91% [at 102 µM]
CC(C)C[C@H](NC(=O)C1CC(=O)N(c2ccc3c(c2)OCCO3)C1)C(=O)NC1CCCC1 (some centres undefined) 19% [at 102 µM]
COc1ccc(Cl)cc1NC(=O)CCC(=O)c1ccc(C)cc1 0.463%
COc1ccc(/C=C/C(=O)Nc2ccc3c(c2)OCCO3)cc1OC -16.2%
CC1=C(c2ccc(F)cc2)S(=O)(=O)N=C1N1CCC(C(=O)NCCc2ccccc2C)CC1 0.174%
COc1ccc(S(=O)(=O)N(C)CC(=O)NCCCN2CCOCC2)cc1Cl 10.6%
Cc1nnnn1/C(=C\c1ccccc1)C(=O)OCC(=O)N1CC2(C)CC1CC(C)(C)C2 (centres undefined) -22.1%
COc1ccccc1-c1nc(N2CCN(C)CC2)c2ccccc2n1 0.0472% [at 0.501 µM]
CC(=O)c1ccc(N2CCN(C3C(=O)c4ccccc4N3C(C)=O)CC2)cc1 (centres undefined) -31.2%
CSc1ccc(CCNC(=O)c2cc(C)nc3c2c(C)nn3-c2cccc(F)c2)cc1 -2.67%
O=C1C2CCCN2C(=O)N1CCCCN1CCN(c2cccc(C(F)(F)F)c2)CC1 (centres undefined) 2.49% [at 0.501 µM]
CC(=O)c1ccc(NC(=O)C(C)NCc2ccc(Cl)cc2)cc1 (centres undefined) 7.53% [at 102 µM]
CCOc1ccc(CNC(=O)c2cccc(Nc3nc4ccccc4n4nnnc34)c2)cc1OC 7.41%
CC(C)(C)C(=O)c1cnc(Nc2ccccc2)s1 -11.7%
COc1ccccc1NC(=S)N1CCN(c2ccc(F)cc2)CC1 -4.21% [at 0.501 µM]
Cc1cccc(C(=O)NCC(=O)OCC(=O)N(C)CC(=O)Nc2ccccc2Cl)c1 8.39%
CN(CC(=O)NNC(=O)CNC(=O)c1ccccc1Cl)S(=O)(=O)c1ccc(Cl)cc1 4.73% [at 0.501 µM]
CCCc1nc2c(C)cc(-c3nc4ccccc4n3C)cc2n1Cc1ccc(-c2ccccc2C(=O)O)cc1 -43.4% [at 2.33 µM]
COc1ccc2ncc3c(-c4ccc(C)c(C)c4)nn(CC(=O)NC4CCCC4)c3c2c1 6.47%
C[C@H](NC(=O)[C@@H]1Cc2ccccc2CN1C(=O)OC(C)(C)C)C(=O)NC1CCCC1 19.8% [at 102 µM]
CN(C(=O)CSc1nc2ccccc2n1Cc1ccccc1C#N)c1ccccc1 -8.09%
Cc1cc(C)n2nc(C(=O)OCC(=O)N(CCC#N)c3ccc(F)cc3)nc2n1 12.1% [at 0.501 µM]
Cc1ccc(CSc2nc(-c3ccccc3)c(C#N)c(=O)[nH]2)cc1 16.7% [at 2.33 µM]
Cc1ccc(-c2cc(C(F)(F)F)c(C#N)c(SCC(=O)Nc3ccccc3)n2)cc1 6.72%
COc1ccc(F)cc1S(=O)(=O)Nc1ccc2c(c1)OCO2 26.9%
COc1ccc(CCNC(=O)CCc2c(C)nc3c(c(C)nn3-c3ccc(C)c(C)c3)c2C)c(OC)c1OC -1.62%
O=C(O)C1C2C=CC(C2)C1C(=O)NCc1ccccc1 (centres undefined) 1.59% [at 2.33 µM]
COc1ccc(NC(=O)c2ccc3nc(C(C)C)oc3c2)cc1OC -4.62%
Cc1nc2cc3c(cc2s1)OCO3 -0.0764% [at 102 µM]
COc1ccc(Cn2cc(C(=O)c3ccc(C)cc3)c(=O)c3cc(OC)c(OC)cc32)cc1 -4.14%
Cc1ccc(CSCC(=O)N(C)CC(=O)Nc2ccc(C)cc2)cc1 -0.261% [at 102 µM]
CC(=O)Nc1ccc(NC(=O)c2sc3nc4c(c(-c5ccc(C)cc5)c3c2N)CCC4)cc1 -37.6%
COc1cccc(-n2cc(C(=O)O)c3ccccc3c2=O)c1 -46.3% [at 102 µM]
COc1ccc(NC(=O)c2cc(-c3ccc(C)cc3)on2)cc1 -5.29% [at 0.501 µM]
CCc1nnc(SCc2c(F)cccc2Cl)c2cc3sccc3n12 3.16%
Cc1ccc(F)cc1NC(=O)c1ccc2c(c1)OCO2 -5.61% [at 12.7 µM]

Potency, active:
CCOC(=O)CCc1c(C)c2ccc(OCc3nn[nH]n3)c(C)c2oc1=O 50.1 µM
Oc1ccc(N2CCN(C(=S)NCc3ccccc3)CC2)cc1 10 µM
O=[N+]([O-])c1ccc(N/N=C2/CCCCC2c2ccccn2)c([N+](=O)[O-])c1 (centres undefined) 10 µM
COc1ccc(/C=N/NC(=O)c2ccncc2)cc1CN1CCCc2ccccc21 35.5 µM
CN(CC(=O)Nc1ccccc1C(F)(F)F)C(=O)Cc1ccccc1F 50.1 µM
CS/C(=C\C(=O)c1ccco1)Nc1ccccc1Cl 50.1 µM
COc1cc(C(=S)N2CCOCC2)cc(OC)c1OC(=O)c1cc([N+](=O)[O-])cc([N+](=O)[O-])c1 31.6 µM
CCn1c(CSCc2c(Cl)cccc2Cl)n[nH]c1=S 2.82 µM
CCN(CC)CCCC(C)Nc1ccnc2cc(Cl)ccc12 (centres undefined) 25.1 µM
CC1CN(CCCOc2ccccc2-c2ccccc2)CC(C)O1 (centres undefined) 8.91 µM
O=C(CSc1cccc[n+]1[O-])c1ccc(-c2ccccc2)cc1 3.55 µM
O=[N+]([O-])c1cc([N+](=O)[O-])c(Oc2cc(F)cc(F)c2F)cc1NN1CCCCC1 15.8 µM
CN1CCN(c2nc3c(c(=O)[nH]c(=O)n3C)n2Cc2cccc3ccccc23)CC1 25.1 µM
CC(C)Cc1nnc(NC(=O)CCc2ccccc2)s1 35.5 µM
O=C(NNC(=S)Nc1ccccc1)c1cccc(S(=O)(=O)N2CCOCC2)c1 31.6 µM
CCCc1nc2c(C)cc(-c3nc4ccccc4n3C)cc2n1Cc1ccc(-c2ccccc2C(=O)O)cc1 4.47 µM
CCOC(=O)N1CCN(C(=O)Cc2ccc(-n3c(=S)[nH]c4ccccc4c3=O)cc2)CC1 44.7 µM
CC(C)(C)c1cc(CN2CCN(CCC#N)CC2)cc(C(C)(C)C)c1O 17.8 µM
CCN1CCN(c2ccc(S(=O)(=O)N3CCCCC3)cc2NC(=O)c2cccc(NC(C)=O)c2)CC1 50.1 µM
C(=C\c1ccccc1)/CSc1nnc(-c2cccnc2)n1Cc1ccco1 50.1 µM
CN(C)c1ccc(/C=N/NC(=O)c2ccc(Cn3cc(Br)cn3)o2)cc1 39.8 µM
